Screening data deposited in PubChem BioAssay by University of Pittsburgh Molecular Library Screening Center.
HIV RNase H inh-1: inhibitors of HIV-1 reverse transcriptase RNase H. RT-RNase H RNA/DNA duplex cleavage, fluorescence. inhibition, % at 10 µM. hit rate 1.9% among 65,000. AID 565; in the data active = inhibition above about 50%
HIV RNase H inh-2: confirmation of HIV-1 reverse transcriptase RNase H inhibitors. hit rate 39% among 1,000. shares compounds with HIV RNase H inh-1. inhibition, % at 10 µM. Recombinant RT RNase H, fluorescent RNA/DNA duplex cleavage; in the data active = inhibition above about 48%
The depositor's hits bear a star; ? = inconclusive. The full list was thinned out, with hits kept by preference.

SMILES	HIV RNase H inh-1	others
CC(C)c1nc2sc3c(NCc4ccco4)ncnc3c2c2c1COC(C)(C)C2	28
O=C(COc1ncnc2sccc12)N1CCc2ccccc2C1	-3
CC(C)c1c(C#N)c(N)nc(SCC(=O)c2cc3ccccc3oc2=O)c1C#N	75*	HIV RNase H inh-2=33
O=c1cc(N2CCC3(CC2)OCCO3)[nH]c(=O)n1-c1ccc(Br)cc1	3
Cc1c(NS(=O)(=O)c2ccccc2)cc(Cl)c(O)c1C	74*	HIV RNase H inh-2=33
O=C(c1ccc(Cl)c(Cl)c1)N1CCOCC1	-1
Cn1c(=O)[nH]c(=O)c2c1nc(N1CCOCC1)n2CCSc1ncccn1	-42
CCOC(=O)c1ccc2c(c1)NC(=O)C(N1CCN(c3ccc(OC)cc3)CC1)S2 (stereo unspecified)	85*	HIV RNase H inh-2=-5
CCOc1ccc2cc(C#N)c(SCC(=O)N3CCC(C)CC3)nc2c1	3
CC12CCC(C(=O)N3CCN(Cc4ccccc4)CC3)(OC1=O)C2(C)C (stereo unspecified)	6
O=C1c2oc3ccc(Cl)cc3c(=O)c2C(c2cccnc2)N1Cc1ccco1 (stereo unspecified)	2
CCCCOC(=O)C1=C(C)Nc2ncnn2C1c1cc(OC)ccc1OC (stereo unspecified)	0
COc1ccc(C2/C(=C(/O)c3ccccc3)C(=O)C(=O)N2CC(C)O)c(OC)c1 (stereo unspecified)	-12
N#Cc1c(N)n[nH]c1-c1cc2c([nH]1)CCCC2	2
COc1ccccc1C(=O)Nc1cc(-c2nn3c(C)nnc3s2)ccc1C	-7
COc1ccc(S(=O)(=O)N2CCN(S(=O)(=O)c3ccc4c(c3)OCCO4)CC2)cc1C	-2
COc1ccc(C2C(C#N)=C(N)OC(C(C)(C)C)=C2C#N)cc1OC (stereo unspecified)	-2
CC(C)c1cc(CN2CCN(CCC#N)CC2)cc(C(C)C)c1O	-2
CCCCCn1c(CCCNC(=O)CC)nc2ccccc21	-12
COc1cccc(-c2nc(-c3ccc(NC(=O)Cc4ccccc4OC)cc3)no2)c1	13
COc1cc(NS(=O)(=O)c2ccc(NC(=O)COc3ccc(C)cc3)cc2)nc(OC)n1	-5
CC(C)C1Cc2c(C#N)c(N)sc(=S)c2CO1 (stereo unspecified)	21
c1ccc(Cn2c(-c3ccco3)nc3nc4ccccc4nc32)cc1	0
CCCCCOc1ccc(C2C(C(C)=O)=C(C)Nc3ncnn32)cc1OC (stereo unspecified)	64*	HIV RNase H inh-2=-10
O=C1CCCC2=C1C(c1ccccc1O)C1=C(CCCC1=O)O2	11
SMILES	HIV RNase H inh-1	others
O=C(Nc1cccnc1)c1coc(=O)c2ccccc12	-5
O=C(CNS(=O)(=O)c1ccc(Br)s1)NCC1COc2ccccc2O1 (stereo unspecified)	-6
Cc1cccc(-n2c(-c3ccco3)nc3ccccc3c2=O)n1	-6
CCOC(=O)N1CCc2c(sc3c2C(=O)NC(c2ccc(-c4ccc(Cl)cc4)o2)N3)C1 (stereo unspecified)	74*	HIV RNase H inh-2=97*
COc1cc(C(c2nnnn2C(C)(C)C)N2CCN(c3nc4ccccc4s3)CC2)ccc1O (stereo unspecified)	15
CCCCn1c(CCC(=O)O)ccc1-c1cccs1	-10
Cc1cc2nn(-c3ccccc3)nc2cc1NC(=O)c1cccs1	-6
COCCn1c(SCCN2CCOCC2)nc2c1c(=O)[nH]c(=O)n2C	88*	HIV RNase H inh-2=60*
COCCn1c(SCC(=O)Nc2ccccc2)nc2c1c(=O)[nH]c(=O)n2C	-11
O=C1c2oc3ccc(F)cc3c(=O)c2C(c2ccccc2)N1CC1CCCO1 (stereo unspecified)	-4
CCOC(=O)N1CCC(NC(=O)CCc2c(C)nc3c(c(C)nn3C(C)(C)C)c2C)CC1	-2
Cc1csc(NC(=O)C2CCCN(S(=O)(=O)c3ccc(Br)s3)C2)n1 (stereo unspecified)	-32
COc1cccc(C(c2sc3nc(C)nn3c2O)N2CCc3ccccc3C2)c1 (stereo unspecified)	81*	HIV RNase H inh-2=-1
Cc1cc2cc3c(cc2nc1SCC(=O)N1CCN(C(=O)c2ccco2)CC1)OCO3	-1
O=C(COC(=O)C1(c2ccccc2)CC1)N1CCN(c2ccc(F)cc2)CC1	-3
COc1ccccc1N1CCN(C(=O)c2cc(-c3ccc(C)cc3)on2)CC1	-17
COc1ccccc1N1CCN(C(=O)c2cc(-c3ccc(Cl)cc3)on2)CC1	-4
COc1ccccc1OCc1ccc(C(=O)Nc2ccncc2)o1	5
CCC(CC)C(=O)Nc1cc(C)cc(C)c1	-14
COc1ccc(C2c3c(oc4ccccc4c3=O)C(=O)N2c2ccccn2)cc1OC (stereo unspecified)	-2
COc1ccc(Cc2nnn(CC(=O)O)n2)cc1	-21
COCCNC(=O)CN(C(=O)CCC(=O)Nc1nccs1)c1ccccc1OC	-3
CCn1c(SCC(=O)NC(=O)Nc2ccc3c(c2)OCCO3)nnc1-c1cccs1	4
C=CCn1c(N)c(C(=O)NCC2CCCO2)sc1=S (stereo unspecified)	5
CS/C(=N\S(=O)(=O)c1cccs1)NC(=O)CSc1nc2ccccc2s1	73*	HIV RNase H inh-2=35
SMILES	HIV RNase H inh-1	others
CC(=O)Nc1nc(=S)ss1	64*	HIV RNase H inh-2=39
CCOC(=O)C1C(=O)CC(C)(O)C(C(=O)OCC)C1c1ccco1 (stereo unspecified)	-5
O=C(Cc1cccs1)Nc1cccnc1	-4
O=C(CSc1nnnn1-c1ccccc1)Nc1nsc(-c2ccccc2)n1	-6
CN1CCc2c(sc3c2C(=O)NC(c2ccccn2)N3)C1 (stereo unspecified)	50
Cn1c(=O)cc(SCC(=O)NCCCN2CCN(c3ccccc3F)CC2)c2ccccc21	-11
N#Cc1cc2c([nH]c1=S)CCCCCC2	81*	HIV RNase H inh-2=45
CCc1ccc2[nH]c(=O)c(C(c3nnnn3CC3CCCO3)N3CCCc4ccccc43)cc2c1 (stereo unspecified)	8
CC1(C)CC2CC(C)(CN2C(=O)C23CCC(C)(C(=O)O2)C3(C)C)C1 (stereo unspecified)	-5
CCN(CC)C(=O)c1cn(CC)c(=O)c2cc(OC)c(OC)cc12	-16
Cc1cc(NC(=O)CSc2nc3cc4c(cc3c(=O)n2CCc2ccccc2)OCO4)no1	78*	HIV RNase H inh-2=71*
CC(=O)Nc1cccc(NC(=O)CSc2nnc(Cc3cccn3C)n2CCc2ccccc2)c1	-18
COc1cccc(OC)c1-c1nn2c(-c3cc(-c4ccccc4)n[nH]3)nnc2s1	89*	HIV RNase H inh-2=66*
O=C(CSc1n[nH]c(-c2ccccc2)n1)c1ccc(O)c(O)c1	-10
Cc1ccc(NC(=O)CSC2=C(C#N)C(c3ccco3)C3=C(CCCC3=O)N2)cc1 (stereo unspecified)	9
O=C(OCc1nc2ccc(Cl)cc2n1CCO)c1ccc2c(c1)OCO2	1
O=C(NC1CS(=O)(=O)CC1NCc1ccco1)c1ccccc1 (stereo unspecified)	-6
CC(C)(C)N=C1NC(=NC(C)(C)C)c2ccccc21	-4
CCCCn1c(SCc2ccc(Cl)cc2)nc2c1c(=O)[nH]c(=O)n2C	54*	HIV RNase H inh-2=1
COC(=O)COC(=O)CC(CC(N)=O)c1ccccc1 (stereo unspecified)	-16
Nc1cc(-c2ccco2)no1	-2
O=C(Nn1cnnc1)c1ccccc1CCc1ccccc1	0
CCCN(S(=O)(=O)c1ccc(OCC)cc1)S(=O)(=O)c1cccs1	-4
CCOC(=O)c1cc(-c2ccc(C)cc2)n(CCC(=O)NCCN(C)C)c1C	3
CCCc1cc(C(=O)Nc2sc(C(C)=O)c(C)c2C(=O)OCC)no1	68*	HIV RNase H inh-2=?
C/C=C/CSc1nc2c(c(=O)[nH]c(=O)n2C)n1Cc1ccc(C)cc1	80*	HIV RNase H inh-2=72*
Cc1ccc(-n2cc(C(C)(C)C)[nH]c2=S)cc1	3
O=C(CC1Oc2ccc(Cl)cc2NC1=O)NC1CCCCCC1 (stereo unspecified)	20
